IL-1B inflam inh = inhibitors of inflammasome signaling (IL-1 beta secretion). activity change, % at 57.5 µM. hit rate 4.7% among 360,000. THP-1 LPS/ATP IL-1B secretion, AlphaLISA, 16 h; stronger effect = lower value; in the data active = activity change below about -50%; inconclusive = mostly about -30% to -49%
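THP-1 cells pretreated 1 hr with compounds (up to 57.5 uM final), then stimulated with LPS (250 ng/mL final) plus ATP (1.25 mM final); secreted IL-1B measured by AlphaLISA after 16 hr, decreased signal indicating inhibition.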
HT1080 IDH1KD tx = toxicity to HT-1080 IDH1 knockdown cells (counter line) | HT-1080 IDH1 knockdown viability, ATP luminescence, 48 h | Potency, µM (doses to about 46.1 µM), for the others: top-dose activity, negative = toxicity, actives largely listed as cytotoxic | hit rate 2% among 360,000 | AID 686971;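 note: potency is the fitted concentration of half-maximal effect; 0% = DMSO wells and -100% = cell-free medium wells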
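Luminescent ATP read-out (CellTiter-Glo, 10 min at room temperature) after 48 h compound exposure at 37 °C gave viability of IDH1-knockdown HT-1080 cells. Activity was normalised to DMSO and cell-free wells, then fitted as concentration-response curves.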
DT40 TDP1 no CPT = qHTS for Inhibitors of human tyrosyl-DNA phosphodiesterase 1 (TDP1): qHTS in cells in absence of CPT; Potency, µM (top dose mostly 46.2 µM), for the others: at the highest dose activity change, negative = growth inhibition, actives largely listed as inhibitors; hit rate 15% among 420,000; DT40 Tdp1-/- hTDP1 cells, no CPT, ATP luminescence, 48 h; note: potency is the fitted concentration of half-maximal effect; nearly all actives have a fitted effect of over 55% in size
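Chicken DT40 Tdp1-/- cells stably complemented with human TDP1 were seeded at 400 cells/well with DMSO in place of 20 nM camptothecin. After compound pinning, cells grew at least 48 hr at 37 °C; viability read by CellTiter-Glo luminescence.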
12-LOX inh = inhibitors of human 12S-lipoxygenase ALOX12 | Potency, µM (highest dose often 108 µM), without a hit: at the highest dose activity change, negative = inhibition, actives largely listed as inhibitors | P18054 | hit rate 1.1% among 580,000 | AID 1671190 | purified 12hLO, xylenol orange hydroperoxide absorbance; note: potency is the fitted concentration of half-maximal effect
Target sequence (P18054 whole entry, looked up): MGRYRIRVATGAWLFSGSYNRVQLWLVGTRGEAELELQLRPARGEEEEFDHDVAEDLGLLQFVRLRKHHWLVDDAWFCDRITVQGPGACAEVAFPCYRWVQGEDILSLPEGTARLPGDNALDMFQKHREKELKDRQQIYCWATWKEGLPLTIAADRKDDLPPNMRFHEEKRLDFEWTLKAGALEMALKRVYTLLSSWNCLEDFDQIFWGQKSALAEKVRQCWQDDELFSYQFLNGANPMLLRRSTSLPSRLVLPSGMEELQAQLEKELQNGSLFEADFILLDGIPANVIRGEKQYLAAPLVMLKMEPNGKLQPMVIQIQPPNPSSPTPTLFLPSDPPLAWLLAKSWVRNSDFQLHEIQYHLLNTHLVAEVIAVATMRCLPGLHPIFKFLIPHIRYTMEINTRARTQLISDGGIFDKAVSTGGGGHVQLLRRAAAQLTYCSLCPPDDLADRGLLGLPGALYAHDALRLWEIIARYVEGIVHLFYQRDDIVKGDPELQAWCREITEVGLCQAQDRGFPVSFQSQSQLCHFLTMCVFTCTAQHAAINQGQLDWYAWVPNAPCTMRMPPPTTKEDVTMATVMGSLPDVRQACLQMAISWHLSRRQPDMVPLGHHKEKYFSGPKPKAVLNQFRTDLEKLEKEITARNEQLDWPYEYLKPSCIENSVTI
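Purified human 12hLO at 150 nM in 25 mM Hepes, 0.01% Triton X-100, pH 7.0, preincubated 15 min at room temperature with compound. Reaction started with 40 uM arachidonic acid, 30 min at room temperature. Hydroperoxide measured by Fe-xylenol orange, 573/405 nm absorbance ratio.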
TDP1 cell CPT = DT40-hTDP1 cell growth loss with CPT. Potency, µM (titrated, usually from 46.2 µM), without a hit: at the top dose activity change, negative = growth inhibition, actives largely listed as inhibitors. AID 686979. chicken DT40 Tdp1-/-;hTDP1 cells + 20 nM CPT, ATP luminescence, 48 h. hit rate 12% among 420,000; note: potency is the fitted concentration of half-maximal effect; nearly all actives have a fitted effect of over 55% in size
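Chicken DT40 Tdp1-/- cells complemented with human TDP1, 400 cells/well, exposed to compounds plus 20 nM camptothecin for at least 48 h at 37 C; viability read as ATP content by CellTiter-Glo luminescence.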
HT1080-NT tox = kills 2HG-producing HT-1080-NT fibrosarcoma cells; HT-1080-NT fibrosarcoma viability, CellTiter-Glo ATP luminescence, 48 h; Potency, µM (highest dose often 46.1 µM), for inactives: at the top dose activity, negative = less viability, hits mostly cytotoxic; hit rate 1.6% among 360,000; AID 686970;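 note: NT is the 2HG producing partner of a matched IDH1 knockdown line; potency is the fitted concentration of half-maximal effect; 0% = DMSO-treated cells and -100% = media-only wells without cells; nearly all actives have a fitted effect of over 55% in size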
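Toxicity toward the 2HG-producing NT line was scored as %Activity, normalised to DMSO and no-cell wells, from CellTiter-Glo luminescence after 48 hours' treatment.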
An asterisk follows results filed as active; ? = inconclusive; / = not tested or not shown; [ ] = another dose, or the depositor's remark. This is one part of a sample in which hits are shown more often than they occur. Unless noted, calls come from the whole dose curve; as a rule, active = well fitted curve in the direction sought with a large enough effect; inconclusive = small, poorly fitted or top-dose-only effect, or another doubt; inactive = no such curve, though single readings can be large; an effect the other way counts as inactive or inconclusive. Unless noted, % is set by controls: 0 for no effect and ±100 for the full control effect.

SMILES	IL-1B inflam inh	HT1080 IDH1KD tx	DT40 TDP1 no CPT	12-LOX inh	TDP1 cell CPT	HT1080-NT tox
O=C1NC2(CCN(CC3CC3)CC2)Oc2ccccc21	/	/	/	-2.8%[176 µM]	/	/
Nc1cccc(-c2cccc(N)c2)c1	/	/	/	-32.9%	/	/
Cc1oc2cc(OCC(=O)Nc3ccccc3F)ccc2c(=O)c1Oc1ccc(F)cc1	/	/	/	-39.2%	/	/
C=CC[C@@H](CC(=O)N[C@H](CO)Cc1ccccc1)C(=O)N[C@H](COC(=O)[C@H](CC=C)CC(=O)OC(C)(C)C)Cc1c[nH]c2ccccc12	-6.1	?	?	-2.8%	?	?
O=C(O)Cc1sc(N/N=C\c2ccccc2)nc1-c1ccccc1	2.8	13.2%	23.1µM*	44.7µM*	-9.2%	0.7%
CCCNC(=O)C1(C)CCCN(Cc2ccc3ccccc3c2)C1 (configuration not stated)	0.1	?	23.1µM*	2.9%	?	0.0%
C=CC1CN(C(=O)OCC(Cl)(Cl)Cl)C2CC3c4ccc(OC)cc4NC3C3CC1C2CO3 (configuration not stated)	-9.9	-21.2%	18.4µM*	/	?	-20.7%
CCn1cc(C(=O)N2C[C@@H](COC)[C@H](c3nc(C)no3)C2)cn1	/	/	/	45.6%	/	/
CCCc1nc2sc3c(NCCN)ncnc3c2c2c1CCC2	/	/	/	-4.4%	/	/
CC(=O)c1cccc(NC(=O)C2CCCN2S(=O)(=O)c2cccs2)c1 (configuration not stated)	20.7	5.4%	9.6%	5.4%	-1.8%	14.0%
Cc1cc(Cl)c(OCCOCCN2CCC(C)CC2)c(Br)c1	-57.3*	-1.3%	16.4µM*	?	23.1µM*	-2.9%
COc1ccc(-c2csc(NC(=O)[C@H](C)N3C(=O)C4CC=CCC4C3=O)n2)cc1OC (some centres not stated)	-4.1	1.8%	?	-9.9%	?	-1.0%
Cc1cnc(C(=O)OCc2csc(CC(=O)Nc3ccccc3C)n2)cn1	-4.4	-2.3%	8.3%	0.0%	3.2%	-1.0%
COc1cc(C2CC(=O)N3CN(c4ccc(C)c(Cl)c4)CSC3=C2C#N)ccc1O (configuration not stated)	/	/	/	0.891µM*	/	/
Cc1ccc(C(=O)NCC(=O)N2CCC(Cc3ccccc3)CC2)cc1	-69.1*	-22.6%	?	-17.8%	-14.9%	-0.3%
COCC1CN(C(C)=O)CC12CCN(C(=O)c1ccc(C(F)(F)F)cc1)CC2 (configuration not stated)	/	/	/	24.7%	/	/
CN1CCN(c2ccc(CNC(=O)C3(C)Cc4c(-c5ccccc5)ccnc4O3)cc2)CC1 (configuration not stated)	-22.0	-16.4%	20.6µM*	-5.6%	25.9µM*	-8.3%
COc1cccc(CNC(=O)C2(c3ccc(NC(C)=O)cc3)CCCCC2)c1	/	/	/	23.3%	/	/
O=C(N[C@@H]1CCN(Cc2ccc3nsnc3c2)C[C@H]1O)c1cnccn1	/	/	/	43.3%	/	/
CCOC(=O)c1ccc(NC(=O)CC2C(=O)OCCN2CC)cc1 (configuration not stated)	0.0	15.2%	20.6µM*	-12.2%	20.6µM*	23.0%
Cc1nc2n(c(=O)c1Cc1ccccc1)CN(Cc1cccnc1)CN2c1ccc(F)cc1	/	/	/	-29.4%	/	/
CC(OC(=O)c1ccco1)C(=O)Nc1ccc(C(F)(F)F)cc1 (configuration not stated)	-8.8	11.0%	25.9µM*	2.3%	10.3µM*	0.6%
Cc1cc(NC(c2cccnc2)c2ccc3cccnc3c2O)no1 (configuration not stated)	143.4	?	3.66µM*	-8.1%	3.26µM*	?
CNC(=O)c1cc[nH]c1C1CCCN(Cc2ccsc2)C1 (configuration not stated)	/	/	/	7.0%	/	/
CC(CCc1ccccc1)NC(=O)C(C)O (configuration not stated)	/	/	/	-8.4%	/	/
SMILES	IL-1B inflam inh	HT1080 IDH1KD tx	DT40 TDP1 no CPT	12-LOX inh	TDP1 cell CPT	HT1080-NT tox
COc1ccc(OC)c(Nc2c3c(nc4ccccc24)CCC3)c1	-74.8*	0.581µM*	0.581µM*	0.0%	0.731µM*	0.651µM*
COc1cccc(-c2c(-c3cc(OC)cc(OC)c3)n(C)c3ccc(-c4ccc5cc[nH]c5c4)cc23)c1	0.5	-9.7%	?	-14.1%	18.4µM*	-29.4%
CCc1ccc2nc(SCC(=O)N(CC)CC)c(C#N)cc2c1	-5.3	-1.8%	14.6µM*	-10.7%	20.6µM*	-1.1%
COc1ccc(OC)c(NC(=O)c2ccc(-c3nc(CSc4ccccc4)c(C)o3)cc2)c1	/	/	20.6µM*	-12.7%	20.6µM*	/
CCCNc1nc2ccccc2nc1C(=O)Nc1cc(C)cc(C)c1	/	/	/	3.4%	/	/
C=CCNC(=O)C(NC(=O)c1ccc2c(c1)OCO2)C1CCN(C(=O)c2cccc(F)c2)CC1 (configuration not stated)	/	/	/	35.6%	/	/
O=C(Nc1ccc2c(c1)OCCO2)c1cc2cc(Cl)ccc2[nH]1	/	/	/	-8.1%	/	/
COc1ccccc1NC(=O)C(C)Sc1nnc2ccccn12 (configuration not stated)	-3.4	1.4%	?	10.4%	0.3%	-1.3%
CCN(CC)S(=O)(=O)c1cc(C(=O)Nc2ccc(Cl)cn2)ccc1C	-54.5*	-2.7%[9.24 µM]	16.4µM*	0.0%	?	-10.4%
O=C(NCc1nnc2ccccn12)[C@H]1CNC[C@H](C(=O)N2CCOCC2)C1	/	/	/	2.6%	/	/
O=C(Nc1ccc2c(N3CCCCC3)ncnc2c1)c1ccc(F)cc1	/	/	/	-0.9%	/	/
CN(C)c1ccc(-c2ccnc3c2CC(C)(C(=O)NCc2ccncc2)O3)cc1 (configuration not stated)	2.9	0.0%	?	-4.7%	?	-4.5%
COc1cc(/C=C2/SC(=Nc3ccc(O)cc3)NC2=O)cc(OC)c1O	29.1	-9.0%	11.6µM*	-10.7%	16.4µM*	-26.9%
COc1ccc(C(=O)NC(C(=O)NCc2ccccn2)C(C)C)cc1 (configuration not stated)	17.2	0.7%	-6.9%	76.6%	1.8%	6.5%
C=C1C(=O)OC2C=C(C)CCC=C(C)CCC12 (configuration not stated)	/	/	/	-21.1%[57.4 µM]	/	/
O=C(c1cccs1)N(Cc1cccc(Br)c1)C1CC1	/	/	/	-1.6%	/	/
O=C(Nc1nccs1)c1csc(NC2CC2)n1	/	/	/	-6.3%	/	/

From PubChem
